Experimental data taken from PubChem BioAssay (NCATS).
Several values for one entry are separate records, joined by “and”; a condition that tells them apart may be missing. Equal values may be shown once. Inconclusive results are not listed. Unmarked numbers belong to inactive results. Activity calls are given as the source filed them. The call rests on the fitted dose curve.

Experiments:
[1] = molecular target: Bile acid receptor (Homo sapiens) (UniProt Q96RI1); assay: qHTS assay for small molecule agonists of farnesoid X receptor signaling (AID 588527); conditions: HEK293T FXR-UAS-bla, beta-lactamase ratio, 16 h; activation: stronger effect = higher value;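 further: series mostly up to about 77 µM; 0% = vehicle basal and 100% = reference agonist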
Bile acid receptor (Homo sapiens), sequence (Q96RI1 whole entry, looked up): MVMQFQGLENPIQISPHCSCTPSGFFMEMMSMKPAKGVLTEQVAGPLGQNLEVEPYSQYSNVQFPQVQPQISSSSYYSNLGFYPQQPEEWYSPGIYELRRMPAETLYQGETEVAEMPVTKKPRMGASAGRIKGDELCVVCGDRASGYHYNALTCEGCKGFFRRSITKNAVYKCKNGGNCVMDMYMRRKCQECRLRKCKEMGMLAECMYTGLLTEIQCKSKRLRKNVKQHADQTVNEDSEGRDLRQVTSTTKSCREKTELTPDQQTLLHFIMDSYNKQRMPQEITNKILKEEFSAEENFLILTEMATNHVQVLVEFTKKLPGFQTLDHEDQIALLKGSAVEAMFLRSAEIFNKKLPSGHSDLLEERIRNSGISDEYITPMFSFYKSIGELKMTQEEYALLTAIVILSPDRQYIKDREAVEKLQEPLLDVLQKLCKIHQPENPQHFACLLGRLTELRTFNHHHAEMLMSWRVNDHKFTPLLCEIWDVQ
How it was run: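 FXR-UAS-bla HEK293T, 10% dialyzed FBS; cpds up to 92 uM titration, 16 h 37 C; CCF4 dye 2 h RT; fluorescence. Normalized to chenodeoxycholic acid 100 uM (100%) and DMSO (0%); Hill fit gives EC50, efficacy.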

[2] = molecular target: Peroxisome proliferator-activated receptor delta (Homo sapiens) (UniProt Q03181); assay: qHTS assay for small molecule agonists of peroxisome proliferator-activated receptor delta signaling (AID 588534);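 further: 0% = DMSO basal wells and 100% = positive control agonist at 10 µM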
Peroxisome proliferator-activated receptor delta (Homo sapiens), sequence (Q03181 whole entry, looked up): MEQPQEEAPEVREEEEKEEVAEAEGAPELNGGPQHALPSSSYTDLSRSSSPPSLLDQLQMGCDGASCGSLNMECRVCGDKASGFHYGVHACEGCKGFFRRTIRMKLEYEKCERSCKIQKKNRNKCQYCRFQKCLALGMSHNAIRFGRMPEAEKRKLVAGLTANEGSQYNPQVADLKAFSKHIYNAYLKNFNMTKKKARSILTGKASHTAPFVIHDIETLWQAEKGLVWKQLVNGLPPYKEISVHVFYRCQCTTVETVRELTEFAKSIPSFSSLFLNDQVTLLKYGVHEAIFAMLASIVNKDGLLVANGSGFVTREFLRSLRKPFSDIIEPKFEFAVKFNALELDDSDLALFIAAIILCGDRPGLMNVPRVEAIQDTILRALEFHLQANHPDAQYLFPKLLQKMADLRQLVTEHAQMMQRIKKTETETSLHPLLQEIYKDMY
How it was run: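 Cells carrying a PPAR-delta beta-lactamase reporter were treated with compounds for 18 h at 37 °C in agonist mode. CCF4 fluorescence was read after 2 h; EC50 and efficacy from Hill fits.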

Q: For O=C(OCCOCCOC(=O)c1ccccc1)c1ccccc1, which activation [1] is on record?
A: Its activation is -0.568%.

Q: What about the outcome [2] of the same compound?
A: Its outcome is “inactive”.

Q: Which activation [1] does the source give for CC1=C(/C=C/C(C)=C/C=C/C(C)=C/C=O)C(C)(C)CCC1 here?
A: The activation was 23.6%.

Q: And the outcome [2]?
A: The outcome was “inactive”.

Q: Which activation [1] does the source give for Nc1cc(Cl)c(N)c(Cl)c1 here?
A: Its activation is -3.48%.

Q: And the outcome [2]?
A: The outcome was “inactive”.

Q: What does the source list for CCCCOCCO?
A: activation [1]: -0.315% and -0.896% and 3.38%; outcome [2]: inactive

Q: What does the source list for C[Si](Cl)(Cl)c1ccccc1?
A: activation [1]: 0.0023%; outcome [2]: inactive

Q: For CC(C)OC(=O)c1ccccc1C(=O)OC(C)C, which activation [1] is on record?
A: Its activation is 0.429%.

Q: And the outcome [2]?
A: Its outcome is “inactive”.

Q: With O=[N+]([O-])c1ccc2nc[nH]c2c1 as the compound, how does the activation [1] read?
A: The activation was -1.7%.

Q: What about the outcome [2] of the same compound?
A: The outcome was “inactive”.

Q: For Nc1cc(Cl)nc(C(=O)O)c1Cl, which activation [1] is on record?
A: Its activation is -2.93%.

Q: And the outcome [2]?
A: The outcome was “inactive”.

Q: For Cn1sccc1=O, which activation [1] is on record?
A: The activation was 1.01%.

Q: What about the outcome [2] of the same compound?
A: Its outcome is “inactive”.

Q: Which activation [1] does the source give for COc1ccc([N+](=O)[O-])cc1N here?
A: The activation was 0.186% and -0.616%.

Q: What about the outcome [2] of the same compound?
A: The outcome was “inactive”.

Q: Nc1nc(-c2ccccc2)cs1 was tested. Which activation [1] did it give?
A: Its activation is 2.42%.

Q: And the outcome [2]?
A: Its outcome is “inactive”.

Q: Which activation [1] does the source give for C=C1C[C@]23C[C@@]1(O)CC[C@H]2[C@@]12C=C[C@H](O)[C@@](C)(C(=O)O1)[C@H]2[C@@H]3C(=O)O here?
A: Its activation is 0.442%.

Q: What about the outcome [2] of the same compound?
A: The outcome was “inactive”.

Q: Which activation [1] does the source give for N[C@@H](Cc1ccccc1)C(=O)O here?
A: Its activation is 1.47%.

Q: And the outcome [2]?
A: The outcome was “inactive”.

Q: For Cc1ncc[nH]1, which activation [1] is on record?
A: The activation was -1.48%.

Q: What about the outcome [2] of the same compound?
A: The outcome was “inactive”.

Q: What does the source list for CCC(C)OC(=O)N1CCCCC1CCO (configuration not stated)?
A: activation [1]: 1.43%; outcome [2]: inactive

Q: Which activation [1] does the source give for c1ccc(SCCSc2ccccc2)cc1 here?
A: Its activation is -0.837%.

Q: And the outcome [2]?
A: The outcome was “inactive”.
